# Activity calls are given as the source filed them. Calls come from the whole dose curve.
# Molecular target: Acetylcholinesterase (Homo sapiens) (UniProt P22303)
# Test: Acetylcholinesterase (AChE) small molecule antagonists: enzyme-based qHTS assay with human liver microsomes (AID 1347399); note: nearly all actives have a fitted effect of over 60% in size
# Settings: Potency: qHTS inhibition; outcome: qHTS inhibition; series mostly up to 115 µM; activity change, negative = inhibition: at the top concentration
# Method in brief: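 Recombinant human AChE (50 mU/mL in the enzyme mix) and human liver microsomes (0.25 mg/mL final) were preincubated with compound and NADPH (0.25 mg/mL final) for 30 min at 37 C. Acetylthiocholine/DTNB was then added; thiocholine was read colorimetrically after 10 min at room temperature.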
# % is set by controls: 0 for no effect and ±100 for the full control effect.
# Acetylcholinesterase (Homo sapiens), sequence (P22303 whole entry, looked up): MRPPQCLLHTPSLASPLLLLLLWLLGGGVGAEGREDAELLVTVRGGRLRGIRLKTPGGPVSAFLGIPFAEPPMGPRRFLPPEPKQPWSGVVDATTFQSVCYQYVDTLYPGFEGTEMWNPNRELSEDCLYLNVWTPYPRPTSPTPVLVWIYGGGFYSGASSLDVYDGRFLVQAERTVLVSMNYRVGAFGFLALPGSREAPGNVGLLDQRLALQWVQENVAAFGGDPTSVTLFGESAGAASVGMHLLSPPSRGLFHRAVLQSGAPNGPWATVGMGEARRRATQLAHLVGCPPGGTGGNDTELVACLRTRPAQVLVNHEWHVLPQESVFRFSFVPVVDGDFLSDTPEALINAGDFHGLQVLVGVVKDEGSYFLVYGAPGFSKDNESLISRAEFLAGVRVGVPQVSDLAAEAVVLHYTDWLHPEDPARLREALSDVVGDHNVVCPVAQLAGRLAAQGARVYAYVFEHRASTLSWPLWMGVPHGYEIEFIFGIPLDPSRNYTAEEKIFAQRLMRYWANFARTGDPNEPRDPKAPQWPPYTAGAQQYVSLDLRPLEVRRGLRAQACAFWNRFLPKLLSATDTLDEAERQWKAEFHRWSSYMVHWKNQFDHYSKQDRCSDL
SMILES,Potency,"activity change, negative = inhibition"
CCCCCCCCCCCCCCCO,inactive,–
c1ccc2c(c1)ccc1cc3c(ccc4ccccc43)cc12,inactive,–
COc1cc(C(=O)NCCCCCC(=O)O)cc(OC)c1OC,–,0.588% [at 53 µM] (inactive)
CCN1C=CN(C)C1C (configuration not stated),–,0.372% (inactive)
C=C(CC)C(=O)c1ccc(OCC(=O)O)c(Cl)c1Cl,inactive,–
C[C@@H]1O[C@@H](O[C@@H]2[C@@H](O)[C@H](OCCc3ccc(O)c(O)c3)O[C@H](CO[C@@H]3O[C@H](CO)[C@@H](O)[C@H](O)[C@H]3O)[C@H]2OC(=O)/C=C/c2ccc(O)c(O)c2)[C@H](O)[C@H](O)[C@H]1O,–,0.171% (inactive)
CC(N)CN (configuration not stated),–,-1.47% (inactive)

# Reference: PubChem BioAssay (Tox21)
